CHT inh = human CHT choline transport inhibition | hit rate 0.86% among 310,000 | Q9GZV3 | AID 488975 | CHT-expressing cells, membrane potential dye, choline response; stronger effect = lower value | B-score at 10 µM;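 active = B-score over 3 SD under the library average, and starting fluorescence ratio not unusually high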;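 also: choline stimulus applied at its EC90 after an EC20 pre-addition; B-score computed on integrated fluorescence ratio after choline addition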
PHOSPHO1 block = inhibitors of human PHOSPHO1 phosphatase; hit rate 1.1% among 290,000; AID 1565; inhibition, % at 13.3 µM; recombinant PHOSPHO1, absorbance phosphatase assay; Q8TCT1; in the data active = inhibition above about 60%
ANO1 block = blocks the mouse calcium-activated chloride channel TMEM16A; Q8BHY3; HEK293 TMEM16A/YFP iodide influx fluorescence, ionomycin; normalized B-score (activity score, 25-100; higher = stronger inhibition) at 10 µM; hit rate 1.2% among 310,000; AID 588511;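 active = ratio plate-corrected score three or more library SD toward inhibition, starting fluorescence score within five deviations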;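 also: score derived from kinetic fluorescence span divided by baseline fluorescence per well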
HDAC3 inhib = blocks human histone deacetylase 3. inhibition, % at 8.3 µM. O15379. recombinant HDAC3, fluorogenic peptide/trypsin coupled, fluorescence. AID 2718. hit rate 0.15% among 320,000; in the data active = inhibition above about 26%, passing the limit was not always enough
CHT allo act = human CHT allosteric activation | Q9GZV3 | AID 488977 | CHT-expressing cells, membrane potential dye, choline EC20; stronger effect = higher value; LV-AA mutant CHT in HEK293 cells | B-score at 10 µM | hit rate 0.49% among 310,000;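 active = initial fluorescence not abnormally high and integrated response B-score, plate-corrected, over 3 SD above library mean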
ANO1 activ = activators or potentiators of mouse TMEM16A chloride channel. HEK293 TMEM16A/YFP-H148Q/I152L, iodide quench fluorescence; stronger effect = lower value. B-score at 10 µM. hit rate 0.3% among 340,000. Q8BHY3. AID 623877;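 active = fluorescence-ratio B-score plate-corrected deviation score at least 3 library SD below zero, with starting fluorescence score within 5 deviations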;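 also: channel opened by trigger with iodide after compound preincubation; score built on the fluorescence ratio of max minus min over baseline; more negative score means more quench and so TMEM16A activation or potentiation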
CHT act confirm = confirmation of human choline transporter (CHT) activators; shares compounds with CHT allo act; CHT-expressing cells, membrane potential dye fluorescence (FDSS); % of choline EC20–EC90 response window; HEK293 expressing CHT LV-AA mutant; choline added at its EC20; activation, % at 10 µM; hit rate 91% among 2,500;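 active = primary screen active, with duplicate mean activation above negative control mean plus 3 SD, cut at about 11% in these data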
HEK293 MP dye = counter-screen for CHT activators: effect in parental HEK293 cells | shares compounds with CHT allo act | ratio readout change at 10 µM, hits read low | membrane potential dye fluorescence (FDSS); measured after EC20 choline addition | hit rate 62% among 2,500;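 active = duplicate-averaged ratio beyond 3 SD from buffer wells, up or down, though filed actives are nearly all decreases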
An asterisk follows results filed as active. Hits are enriched below; roughly 3.2% of the tested compounds scored in any of these assays.

COc1cccc(NS(=O)(=O)c2cc3c(cc2C)NC(=O)CO3)c1 was read as CHT inh inactive, PHOSPHO1 block -14, ANO1 block inactive, CHT allo act inactive and ANO1 activ inactive.
For O=C(c1nn(Cc2ccccc2)c(=O)c2ccccc12)N1CCc2ccccc2C1 the results were CHT inh inactive, PHOSPHO1 block 25, ANO1 block inactive, HDAC3 inhib 6, CHT allo act 8.4*, ANO1 activ inactive, CHT act confirm 28* and HEK293 MP dye inactive.
For CC(C)CCn1c(CN2CCOCC2)nc2c1c(=O)n(C)c(=O)n2C the results were CHT inh inactive, PHOSPHO1 block -4, ANO1 block inactive, CHT allo act inactive and ANO1 activ inactive.
Screening CCOC(=O)c1cc2c(=O)n3ccccc3nc2n(CC2CCCO2)c1=NC(=O)/C=C/c1ccccc1 (centres undefined) returned CHT inh inactive, PHOSPHO1 block 32, ANO1 block inactive, HDAC3 inhib -14, CHT allo act inactive, ANO1 activ inactive, CHT act confirm 15* and HEK293 MP dye inactive.
Screening CC(C(=O)OCC(=O)Nc1ccc2c(c1)OCO2)N1C(=O)c2ccccc2C1=O (centres undefined) returned CHT inh inactive, PHOSPHO1 block -30, ANO1 block inactive, HDAC3 inhib 4, CHT allo act inactive and ANO1 activ inactive.
For COc1ccc(CNCCC(c2ccc(F)cc2)c2ccc(OC)cc2)cc1 (centres undefined) the results were CHT inh inactive, PHOSPHO1 block -1, ANO1 block inactive, HDAC3 inhib 2, CHT allo act inactive, ANO1 activ inactive, CHT act confirm 0 and HEK293 MP dye inactive.
`CCOC(=O)/C(C#N)=C/c1c(N2CCN(C)CC2)nc2c(C)cccn2c1=O` gave CHT inh inactive, PHOSPHO1 block 33, ANO1 block inactive, HDAC3 inhib 0, CHT allo act inactive, ANO1 activ inactive, CHT act confirm 46* and HEK293 MP dye -48*.
Screening COC(=O)CCc1c(C)c(C(=O)c2cc(F)c(F)c(F)c2F)c2ccccn12 returned CHT inh inactive, PHOSPHO1 block 8, ANO1 block inactive, HDAC3 inhib 3, CHT allo act inactive and ANO1 activ inactive.
Screening COc1ccc(/C=C/C(=O)NC(C)CCc2ccccc2)cc1 (centres undefined) returned CHT inh inactive, PHOSPHO1 block -5, ANO1 block inactive, HDAC3 inhib -4, CHT allo act inactive, ANO1 activ inactive, CHT act confirm 35* and HEK293 MP dye inactive.
`O=C(c1ccc(S(=O)(=O)c2cccc(Cl)c2)c([N+](=O)[O-])c1)N1CCN(c2ccccn2)CC1` gave CHT inh inactive, PHOSPHO1 block -12, ANO1 block inactive, HDAC3 inhib 7, CHT allo act 8.5*, ANO1 activ inactive, CHT act confirm 9 and HEK293 MP dye inactive.
`S=C(NCc1ccc(Cl)cc1)NCc1ccccn1` gave CHT inh inactive, PHOSPHO1 block -29, ANO1 block inactive, HDAC3 inhib -2, CHT allo act inactive and ANO1 activ inactive.
For Cc1cc(C)nc(/N=C(\N)Nc2ccc(S(=O)(=O)Nc3nc(C)cc(C)n3)cc2)n1 the results were CHT inh inactive, PHOSPHO1 block 58, ANO1 block inactive, HDAC3 inhib 2, CHT allo act 8.7*, CHT act confirm 59* and HEK293 MP dye -58*.
For CCOc1ccc2[nH]c3c(NCCc4ccc(OC)c(OC)c4)ncnc3c2c1 the results were CHT inh inactive, PHOSPHO1 block -40, ANO1 block inactive, HDAC3 inhib -11, CHT allo act inactive and ANO1 activ inactive.
For Cc1cc(-n2c(C)c3c(C)nnc(C)c3c2C)ccc1N the results were CHT inh inactive, PHOSPHO1 block 25, ANO1 block inactive, HDAC3 inhib 3, CHT allo act 6.7*, ANO1 activ inactive, CHT act confirm 38* and HEK293 MP dye -22*.
